Source: PubChem
The list is not random: actives were taken first. Their share in the collection is about 5.7%.
rCAG binder – r(CAG) repeat RNA binding | TO-PRO-1 dye displacement fluorescence | 370,000 tested, 1.3% active | inhibition, % at 3 µM;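 active = inhibition above the plate cutoff, the mean of all test compounds on that plate plus 3 SD, cut at about 35% in these data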;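 note: 0% = DMSO alone and 100% = 100 µM mitoxantrone as full dye displacement; higher means more dye released from RNA so lower well fluorescence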
FAS TE block – inhibitors of human fatty acid synthase thioesterase domain. 360,000 tested, 0.67% active. inhibition, % at 15 µM. recombinant FAS-TE, OMFH fluorogenic substrate, fluorescence endpoint. P49327;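 active = compounds whose normalised, plate-corrected inhibition of enzyme fluorescence in the single-dose primary screen is 50% or more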;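 note: 0% = DMSO with enzyme and 100% = substrate without enzyme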
MPTP inh – inhibitors of mitochondrial permeability transition pore. inhibition, % at 10 µM. 360,000 tested, 1.4% active. isolated mouse mitochondria, Ca2+ swelling absorbance, 30 min. AID 602449;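 active = inhibition of 50% or more, scaled per plate between neutral and stimulator controls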;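 note: 0% = DMSO wells given calcium and 100% = 1 mM EGTA wells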
GRIN3A LBD mod – modulators (binders) of human NR3A ligand-binding domain; NR3A LBD differential scanning fluorimetry, Tm shift; 0% = protein alone, 100% = glycine-bound protein; Tm shift relative to glycine control, % at 25 µM; 340,000 tested, 2.5% active;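 active = melting temperature shift of at least 10% of the positive control shift, at one fixed dose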
Myeloid diff MLP – compounds promoting myeloid differentiation; ER-HoxA9 myeloid progenitors, lysozyme-GFP differentiation, flow cytometry; calls only at 10 µM; 360,000 tested, 1% active;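 active = normalized GFP-positive differentiation at or above the plate's own cutoff, the solvent-only control mean plus 3 SD; inconclusive = no clear call, values can overlap the other calls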;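 note: cells exposed to compound for four days before flow analysis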
Rh123 counter – Rhodamine 123 counter-screen of mitochondrial pore hits. shares compounds with MPTP inh. isolated mitochondria, membrane potential, Rhodamine 123 fluorescence. inhibition, % at 10 µM. 5,000 tested, 78% active; in the data active = inhibition above about 22%;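 note: 0% = DMSO vehicle and 100% = positive control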
MPTP swell DR – MPTP inhibition, dose response swelling confirmation; 780 tested, 58% active; IC50, µM; isolated mitochondria swelling, absorbance; shares compounds with MPTP inh; in the data active = IC50 below about 20 µM
MPTP cs DR – counter-screen for mitochondrial permeability transition pore inhibitors, dose response; 780 tested, 49% active; isolated mitochondria counterscreen, fluorescence read-out; IC50, µM; AID 651564; shares compounds with MPTP inh; in the data active = IC50 below about 80 µM
Starred values were filed as active, the others as inactive; i = inactive; u = inconclusive; x = no result given; + = active, no number.

SMILES | rCAG binder | FAS TE block | MPTP inh | GRIN3A LBD mod | Myeloid diff MLP | Rh123 counter | others
CC(C)C[C@H](N)c1cn([C@@H](Cc2cc3ccccc3[nH]2)C(=O)N2CCNCC2)nn1 | 8 | -9 | 92* | 2 | i | -12 | MPTP swell DR=4.9*;MPTP cs DR=>80
FC(F)Oc1ccc(NC(=S)NCc2ccccc2)cc1Cl | 5 | 35 | 100* | -2 | i | 82*
CCN(CC)C(=O)CSc1nnc(-c2ccc(C(C)(C)C)cc2)n1Cc1ccco1 | -2 | x | x | x | x | x
CCOc1ccc(C(=O)Nc2ccc(N3CCN(C)CC3)cc2)cc1Br | -6 | -5 | 60* | 0 | i | -15 | MPTP swell DR=18*;MPTP cs DR=>80
CCOc1ccc2nc(NS(=O)(=O)c3cccs3)sc2c1 | 19 | -3 | -1 | -3 | i | x
CCC1C(=O)Nc2nc(-c3ccccc3)c(-c3ccccc3)n2N=C1C (centres undefined) | -4 | 1 | 1 | -5 | i | x
COc1ccc(COC(=O)c2cccc(S(=O)(=O)N3CCN(C(C)=O)CC3)c2)cc1F | -5 | 15 | 56* | 0 | i | 45*
CSc1ccc(NC(=O)NCCCN2CCN(c3ccccc3F)CC2)cc1 | x | 4 | 62* | -4 | i | 0 | MPTP swell DR=i;MPTP cs DR=29*
CCCCCCCSc1nsc(N)n1 | 2 | 9 | 1 | -11 | i | x
O=[N+]([O-])c1cc(Cl)cc(/C=N/Nc2nc3ccccc3s2)c1O | 24 | 32 | 78* | 20* | i | 78*
O=C(NCc1ccc2c(c1)OCO2)Nc1ccc([N+](=O)[O-])cc1 | 2 | 18 | 81* | -3 | i | 83*
COC(=O)c1sccc1N/N=C/c1cccc(Oc2ccccc2)c1 | 5 | 31 | 64* | -4 | i | -8 | MPTP swell DR=i;MPTP cs DR=>80
COc1ccc(CCCNC(=O)C2Cc3c(-c4cccc(C(C)=O)c4)ccnc3O2)cc1 (centres undefined) | 0 | 15 | 1 | x | u | x
CCCC(=O)C1=C(O)C(C(=O)OC)C(C)(C)CC1=NCc1ccccc1 (centres undefined) | -11 | 7 | 0 | -5 | i | x
CC(/C=C/c1ccco1)=N\NC(=O)c1cccnc1 | 11 | -9 | -1 | -1 | i | x
Cc1cc2c(cc1C)-c1nnnn1C(N1CCC(Cc3ccccc3)CC1)C(=O)N2 (centres undefined) | 3 | x | 0 | x | i | x
CCSc1nnc(NC(=O)C(CC)(C(F)(F)F)C(F)(F)F)s1 | 2 | -9 | 54* | -5 | x | 106*
C(=N\Nc1nncc2ccccc12)/c1cccnc1 | 2 | x | x | x | x | x
CCc1cc2c(nc1CC)CCCN2Cc1ccccc1C(F)(F)F | 5 | x | x | x | x | x
Cc1cc(C)c(C#N)c(Nc2ccc(F)cc2)n1 | -2 | 2 | 0 | -1 | i | x
N=C1/C(=C/c2coc3ccccc3c2=O)C(=O)N=C2SC(c3ccco3)=NN12 | x | -50 | 64* | 1 | i | 71*
O=C(Nc1ccc(Br)cc1)c1ccc(N2C(=O)C3CCCCC3C2=O)cc1 (centres undefined) | -5 | -5 | 3 | 5 | i | x
COc1ccc(CC(=O)Nc2cccc(SC)c2)cc1OC | -1 | 5 | 54* | 0 | i | 42*
Cc1ccc(NC(=O)CSc2nn(-c3ccc(Cl)cc3)c(=S)s2)cc1S(=O)(=O)N(C)C | 20 | 28 | 86* | 4 | i | 81*
CCOC(=O)c1c(C)[nH]c(C(=O)CSc2ccccc2)c1C | 2 | 2 | -6 | 0 | i | x
SMILES | rCAG binder | FAS TE block | MPTP inh | GRIN3A LBD mod | Myeloid diff MLP | Rh123 counter | others
O=C1C/C(=C/NCc2ccccc2)C(=O)N1 | -4 | -4 | 0 | 0 | i | x
C#CCOCCOCCOCCNc1nc(N2CCN(C(=O)CCCCCCCCCCNC(=O)Cn3cc(CCCCCN)nn3)CC2)nc(N2CCN(C(=O)CCCCCCCCCCNC(=O)[C@H](CO)n3cc(CCCCCN)nn3)CC2)n1 | x | -14 | -11 | 6 | i | x
COc1ccc(S(=O)(=O)Nc2ccc(Cc3ccncc3)cc2)cc1OC | 7 | -2 | 66* | -1 | i | 78*
COc1ccc(C(=O)CC(=O)c2ccccc2O)cc1 | 3 | 10 | -3 | 3 | i | x
CC(=O)c1ccc(Nc2nc3ccccc3nc2NS(=O)(=O)c2cccs2)cc1 | 33 | 0 | 83* | -2 | i | 32*
CCCCN1C(=O)c2ccc(C(=O)Nc3ccc(C)c(S(=O)(=O)N(C)C)c3)cc2C1=O | 12 | -13 | 69* | -9 | i | 69*
O=C(Nn1c(-c2ccc(Br)cc2)nc2ccccc2c1=O)c1ccncc1 | 2 | -1 | 0 | 0 | i | x
Cc1ccc(NC(=O)CN2C(=O)S/C(=C\c3ccc(OCC(=O)O)c(Br)c3)C2=O)cc1 | 28 | -4 | 0 | -3 | i | x
S=C(Nc1ccc(Oc2ccccc2)cc1)NC1CCCC1 | -1 | 3 | 87* | 0 | i | 84*
O=C(NCCN1CCc2ccccc2C1)Nc1ccc([N+](=O)[O-])cc1 | 10 | 0 | 94* | -1 | i | 84*
CCNC(=S)N(Cc1ccc2c(c1)OCO2)C1CC(=O)N(c2ccc(F)cc2)C1=O (centres undefined) | 10 | 16 | -1 | -1 | i | x
CCOc1ccccc1N1CCN(C(=O)c2ccncc2)CC1 | -4 | -12 | 0 | -1 | x | x
Oc1cc2ccccc2cc1-c1n[nH]c(=S)o1 | 23 | 2 | 96* | -2 | i | 71*
Cc1cc(/C=N/n2cnnc2)c(C)n1-c1ccc(OCc2ccc(F)cc2)cc1 | 0 | 2 | 99* | 0 | + | 93*
Cc1nc(C)c(C(=O)NNS(=O)(=O)c2ccc3ccccc3c2)s1 | 0 | -5 | 89* | -1 | i | 62*
COc1cccc(OCC(O)CN2CCC(CN3C(=O)c4cccc5cccc(c45)C3=O)CC2)c1 (centres undefined) | -5 | -7 | 72* | -2 | u | 50*
CN(C)CCN(C(=O)/C=C/c1cccs1)c1nc2ccc(F)cc2s1 | -2 | 0 | 72* | -5 | i | -8 | MPTP swell DR=13*;MPTP cs DR=>80
COc1ccc(C(=O)N(C)CC2CCN(CCc3cccc(C(F)(F)F)c3)CC2)cc1C | -10 | -1 | 53* | -2 | i | -3 | MPTP swell DR=12*;MPTP cs DR=42*
CCCn1c(/C=N/Nc2nc3ccccc3[nH]2)nc2ccccc21 | 5 | -2 | 90* | -9 | u | 81*
Cc1nn(C(C)(C)C)c(C)c1/C=N/OC(=O)Nc1ccc(Cl)c(Cl)c1 | 2 | 36 | 73* | 9 | i | 76*
Cc1nn(-c2ccccc2)c(N2CCCC2)c1/C=N/NC(=O)c1cc(-c2ccccc2)nc2ccccc12 | 16 | 43 | 2 | -2 | i | x
Cc1ccc(-n2[nH]c(C)c(/C=N/c3ccccn3)c2=O)cc1 | 2 | 0 | -1 | 1 | i | x
